# Experimental data as given in PubChem BioAssay (NCATS).
# Results filed as inconclusive are left out. Values without a mark were called inactive. Activity calls are given as the source filed them. The call rests on the fitted dose curve; in most records, active means well fitted activation curve with a large enough effect in the repeat runs; inconclusive means weak or mixed curves; inactive means flat fitted curve, though single readings scatter.
# Assay: qHTS assay for small molecule agonists of the antioxidant response element (ARE) signaling pathway measured by Nrf2-dependant transcriptional activity (AID 720636); on activation: % of control where 0% means no effect
# Conditions: ARE-luc HepG2, Nrf2 luciferase reporter, 16 h; series mostly up to 92.4 µM; activation: at the top concentration
# Source text: National Center for Advancing Translational Sciences [NCATS] NIH Chemical Genomics Center [NCGC] U.S. Environmental Protection Agency [EPA] National Institutes of Environmental Health Sciences [NIEHS] National Toxicology Program [NTP] Assay Overview: The antioxidant response element (ARE) signaling pathway plays an important role in the cellular anti-oxidant defense. Exposure to stressors which are exogenous like ionizing radiations, chemicals, U-V light, and endogenous like cell signaling, metabolic processes or inflammation, reactive oxygen species (ROS), can induce oxidative stress in the cells. Oxidative stress has been implicated in the pathogenesis of a variety of diseases ranging from cancer to neurodegeneration. ARE-luc HepG2 cell line (Simmons et al., Current Chemical Genomics, 5:1-12, 2011) has been used for identifying the chemicals that induce oxidative stress. The cell line has an Nrf2-responsive luciferase reporter gene that has been engineered to measure Nrf2-dependant transcriptional activity.
# Assay Protocol Summary: For measuring ARE induction; 2,000 ARE-luc HepG2 cells in 5 uL of assay medium containing 1% dialyzed FBS per well were dispensed into white wall/solid bottom 1536-well plates using a Flying Reagent Dispenser (FRD) (Aurora Discovery). The assay plates were incubated for 6 hr at 37 C to allow cell attachment to the well bottom, followed by the transfer of 23 nL compound or DMSO vehicle by a pin tool (Kalypsys). The plates were incubated for 16 hr at 37 C and 5% CO2, followed by the addition of 5 uL of ONE-GloTM luciferase reagent (Promega) into each well using FRD. After 30 min room temperature incubation, plates were read on a ViewLux plate reader (PerkinElmer).
# Potency means the concentration at half of the fitted maximal effect.
SMILES,Potency,activation
Cc1ccc(N=Nc2c(O)ccc3ccccc23)c(C)c1,10.9 µM (active),
CCCCCCC(C)(C)S,,1.08%
CCCCC(CC)COP(=O)(O)OCC(CC)CCCC (stereo not given),,0.276%
O=C(O)CN(CCCN(CC(=O)O)CC(=O)O)CC(=O)O,,-0.552%
COc1nc(C)nc(NC(=O)NS(=O)(=O)c2ccccc2OCCCl)n1,,0.229%
CC1(C)C(=O)NC(=O)N1CO,,-0.345%
CNc1nc(=O)n(C2CCC(O)CC2)c(=O)n1C (stereo not given),,0.845%
COC(=O)c1ccc(I)cc1S(=O)(=O)NC(=O)Nc1nc(C)nc(OC)n1,,0.303%
CCCCCCCCCc1ccccc1,,0.719%
CCCCCCCCCCCCCCCCCC#N,,-0.126%
Oc1ccc(C(c2ccc(O)cc2)C(Cl)(Cl)Cl)cc1,,-0.374%
CCCCCCCCCCCCCCCCCCN,,-0.101%
COC(=O)c1ccc(C(=O)OC)cc1,,0.413%
N#CSCSc1nc2ccccc2s1,,1.15%
CN(C)c1nc(=O)n(C2CCC(O)CC2)c(=O)n1C (stereo not given),,-0.813%
O=C(O)c1ccc(C(=O)O)c(C(=O)O)c1,,-0.527%
COC(OC)(C(=O)c1ccccc1)c1ccccc1,,-0.79%
C=C[Si](OCCOC)(OCCOC)OCCOC,,-0.218%
CCCCC(CC)COC(=O)/C=C\C(=O)OCC(CC)CCCC (stereo not given),,1.69%
CCCCCCCC(=O)OC,,0.681%

SMILES,Potency,activation
CCCCOCCOCCOC(C)=O,,-0.116%
CCCCCCC(O)CCCCCCCCCCC(=O)O (stereo not given),,0.978%
Oc1ccc2ccccc2c1N=Nc1ccccc1,9.69 µM (active),
CCNc1nc(NC(C)CC)nc(OC)n1 (stereo not given),,1.14%
CCCCCCC(O)CCCCCCCCCCC(=O)OC (stereo not given),,0.441%
CC1(C)C(=O)N(Br)C(=O)N1Cl,,1.44%
C1=C/CC/C=C/CC/C=C/CC/1,,0.0451%
C=CCCCCCCCCCC,,0.11%
CCCCOCCOCCOC(=O)CCCCC(=O)OCCOCCOCCCC,,0.0706%
CC1(C)[C@@H](C=C(Cl)Cl)[C@@H]1C(=O)OCc1cccc(Oc2ccccc2)c1,,0.516%
CC(=O)N(CCN(C(C)=O)C(C)=O)C(C)=O,,0.129%
CCCCCCCC/C=C\CCCCCCCCO,,-0.0765%
Clc1nc(Cl)c(Cl)c(Cl)c1Cl,,2.98%
Cc1ccc(C(C)(C)C)c(O)c1,,0.242%
C=CCOC(=O)CC(C)C,,-0.381%
CC(C)(C)C(O)/C(=C\c1ccc(Cl)cc1)n1cncn1 (stereo not given),,-0.341%
O=C(O)CCCCCCC(=O)O,,0.84%
Nc1cc(Cl)nc(C(=O)O)c1Cl,,-0.225%
O=C1CCCC/C=C/CCCCCCCCCO1,,-1.45%
CCCCCCCCCCCC(=O)N(C)CC(=O)O,,0.07%
